Results with a measured potency or affinity are listed apart.
Molecular target: NAD-dependent protein deacylase sirtuin-5, mitochondrial (Homo sapiens) (UniProt Q9NXA8)
Experiment: blockers of sirtuin-5 peptide desuccinylation – biochemical, fluorescence imaging, cherry-pick, set 6, dose response (AID 720597);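 also: lower AMC signal can also come from blocking the trypsin step; 0% = median of neutral control wells and -100% = median of positive control wells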
Conditions: Purified SirT5, succinyl-peptide-AMC/trypsin fluorescence; series mostly up to 15 µM; activity change, negative = inhibition: at the top concentration;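 active = fitted half-maximal dose no more than twice the top valid tested dose, for compounds that lower signal; inconclusive = fit invalid, or curve flat with activity between -70 and -30; inactive = potency past limit, curve flat within ±30, or signal increasing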

Chain of NAD-dependent protein deacylase sirtuin-5, mitochondrial (Homo sapiens) (Q9NXA8 whole entry, looked up): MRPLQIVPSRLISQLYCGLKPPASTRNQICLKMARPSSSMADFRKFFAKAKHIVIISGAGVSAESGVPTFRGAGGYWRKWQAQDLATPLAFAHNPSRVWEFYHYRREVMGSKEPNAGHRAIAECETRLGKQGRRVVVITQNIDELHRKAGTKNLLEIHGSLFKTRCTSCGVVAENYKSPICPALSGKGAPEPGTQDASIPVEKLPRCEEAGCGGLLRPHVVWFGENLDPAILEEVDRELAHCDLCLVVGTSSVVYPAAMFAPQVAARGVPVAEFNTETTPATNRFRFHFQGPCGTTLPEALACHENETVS

Activity change, negative = inhibition, inactive:
COc1ccccc1-c1ccc([C@@H]2[C@@H]3CN(S(=O)(=O)c4ccc(-c5ccccc5)cc4)C[C@H]2N3)cc1 29.3%
C[C@H](CO)N1C[C@H](C)[C@H](CN(C)Cc2ccccc2)Oc2cc(/C=C/c3ccccc3)ccc2S1(=O)=O -19.4%
CCCNC(=O)N1CC(=O)N2[C@H](CO)[C@@H](c3ccc(-c4ccc(F)cc4)cc3)[C@@H]2C1 -13.1%
O=C(CN1CCOCC1)NCC[C@H]1CC[C@@H](NS(=O)(=O)c2ccc(Cl)cc2)[C@@H](CO)O1 -11.2%
C=CCOC(=O)[C@@H]1[C@H]2C(=O)O[C@H](c3ccccc3)[C@H](c3ccccc3)N2[C@H](c2ccc(OCCOC(=O)[C@@H]3C[C@@H]4C(=O)N[C@@H](Cc5ccccc5)C(=O)N4[C@@H]3c3ccc(O)cc3)cc2)[C@@]12C(=O)Nc1ccc(I)cc12 12%
C[C@@H]1CN([C@H](C)CO)S(=O)(=O)c2ccc(C#Cc3ccc(F)cc3)cc2O[C@H]1CN(C)C(=O)NC1CCCCC1 -8.32%
O=C(CSc1nnc(-c2ccco2)n1-c1ccccc1)Nc1ccc(F)cc1 2.96%
Cc1cccc(-c2ccc([C@H]3[C@H](CO)N4CCCCN(S(=O)(=O)c5cccc(C)c5)C[C@@H]34)cc2)c1 -30.5%
CNC[C@@H]1Oc2ccc(NC(=O)Nc3ccc(F)cc3)cc2CC(=O)N([C@@H](C)CO)C[C@H]1C 14.1%
C[C@@H]1CCCCO[C@H](CN(C)Cc2ccc(C(F)(F)F)cc2)[C@H](C)CN([C@H](C)CO)C(=O)c2cc(NC(=O)c3ccncc3)ccc2O1 -22.7%
O=C(CN1CCOCC1)NCC[C@@H]1CC[C@H](NC(=O)Nc2ccc(F)cc2)[C@H](CO)O1 34.6%
O=C1CNC[C@H]2[C@@H](c3ccc(C4=CCCC4)cc3)[C@H](CO)N12 34.8%
COc1ccc(S(=O)(=O)Nc2ccc3c(c2)C(=O)N([C@@H](C)CO)C[C@@H](C)[C@H](CN(C)Cc2ccc(C(F)(F)F)cc2)OCCCC[C@@H](C)O3)cc1 -24.5%
C[C@H]1CN([C@@H](C)CO)C(=O)c2cccc(NC(=O)c3nc4ccccc4s3)c2O[C@H]1CN(C)Cc1ccc(C(F)(F)F)cc1 4.41%
CO[C@@H]1CC[C@@H]2CCN(C)C(=O)C[C@H](c3ccccc3)CN(C)C(=O)c3cccc(C#N)c3OC[C@@H]1O2 -15.7%
COCC(=O)NC[C@H]1N[C@H](CO)[C@@H]1c1ccc(C2=CCCCC2)cc1 15%
C[C@@H]1CCCCO[C@H](CN(C)S(=O)(=O)c2ccc(Cl)cc2)[C@H](C)CN([C@H](C)CO)C(=O)c2cc(NS(=O)(=O)c3ccc(F)cc3)ccc2O1 -23.1%
C[C@@H]1CN([C@@H](C)CO)S(=O)(=O)c2ccc(C#CC(C)(C)O)cc2O[C@H]1CN(C)Cc1ccc(F)cc1 9.62%
COc1ccc(S(=O)(=O)Nc2ccc3c(c2)CC(=O)N([C@@H](C)CO)C[C@H](C)[C@H](CN(C)Cc2ccc(C(F)(F)F)cc2)O3)cc1 -13.8% [at 7.5 µM]
O=C(NC1CCCC1)[C@H]1[C@H](CO)[C@H]2Cn3c(ccc(-c4ccncc4)c3=O)[C@H]2N1CCc1ccccc1 1.4%
O=S(=O)(c1ccc(F)cc1)N1CCCCN2[C@@H](CO)[C@@H](c3ccc(C#CC4CCCC4)cc3)[C@@H]2C1 -19.5%
COc1cccc(NC(=O)N2CC(=O)N3[C@H](CO)[C@@H](c4ccc(C#CCC5CCCC5)cc4)[C@H]3C2)c1 -27%
CCCC(=O)Nc1ccc2c(c1)OC[C@H](C)N(Cc1ccccc1)C[C@H](C)[C@H](OC)CN(C)C2=O -11.7%
CCCC(=O)Nc1ccc2c(c1)OC[C@@H](C)N(Cc1ccccc1)C[C@@H](C)[C@@H](OC)CN(C)C2=O -26.8%
CO[C@H]1CC[C@@H]2CCOc3c(C#N)cccc3C(=O)N(C)C[C@H](C)C(=O)N(C)C[C@@H]1O2 -14.8%
Cc1ccc(S(=O)(=O)N[C@@H]2C=C[C@H](CC(=O)N3CCN(c4ccccc4)CC3)O[C@@H]2CO)cc1 1.72%
N#C[C@H]1[C@@H](c2ccccc2-c2ccccc2)[C@@H](CO)N1c1ncc(-c2ccccc2)s1 11.6%
C[C@H]1CN([C@@H](C)CO)S(=O)(=O)c2ccc(C3=CCCC3)cc2O[C@@H]1CN(C)Cc1ccccc1 -8.23%
C[C@H]1CN([C@@H](C)CO)C(=O)c2cc(-c3ccc(C#N)cc3)cnc2O[C@@H]1CN(C)C(=O)Nc1ccc(C(F)(F)F)cc1 -27.3%
